From publication PMC7862700, “An all-to-all approach to the identification of sequence-specific readers for epigenetic DNA modifications on cytosine”

Experiments:
Test in all cases: DAPPL (digital affinity profiling via proximity ligation, sequencing); 10 mM Tris-HCl pH 7.5, 50 mM NaCl, 1 mM DTT, 4% glycerol, room temperature, 30 min; GST-TFs on glutathione beads, 16-mer random dsDNA library, 0.1% formaldehyde crosslink after washing; high values mean tight binding
FLI1 = target: T1, FLI1 (Homo sapiens, UniProt Q01543 1-452); details: protein: recombinant; tags: N-terminal GST; dsDNA, one strand shown
T1 sequence: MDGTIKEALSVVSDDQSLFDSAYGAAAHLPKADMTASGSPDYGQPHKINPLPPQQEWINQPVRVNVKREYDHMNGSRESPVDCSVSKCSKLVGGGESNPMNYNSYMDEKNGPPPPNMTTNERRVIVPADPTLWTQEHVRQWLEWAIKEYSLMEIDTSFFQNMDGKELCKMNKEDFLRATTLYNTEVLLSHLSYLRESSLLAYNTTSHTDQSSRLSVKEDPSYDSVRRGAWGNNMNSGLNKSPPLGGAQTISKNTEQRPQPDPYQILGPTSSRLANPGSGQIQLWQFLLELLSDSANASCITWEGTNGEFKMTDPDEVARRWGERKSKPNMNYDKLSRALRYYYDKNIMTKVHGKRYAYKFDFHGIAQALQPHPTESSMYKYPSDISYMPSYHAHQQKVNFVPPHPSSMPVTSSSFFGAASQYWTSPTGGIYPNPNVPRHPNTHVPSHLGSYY
In short: (§1)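 Beads coated with glutathione captured GST-fused human transcription factors that had been expressed in yeast, and the factors were then given DNA barcodes and pooled with a tag-only sample. The pools were incubated with 200 nmole of a random double-stranded 16-mer DNA library in Tris/NaCl/DTT/glycerol buffer for 30 min at room temperature, washed, crosslinked with 0.1% formaldehyde and proximity-ligated with BsaI/T4 ligase at 37 °C for 1 h. PCR amplification and Illumina NextSeq500 sequencing came last. Binding signal is each hexamer's read frequency for a factor divided by its frequency for the tag-only sample.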

ELK1 = target: T2, ELK1 (Homo sapiens, UniProt P19419 1-428); details: protein: recombinant; tags: N-terminal GST; dsDNA, one strand shown
T2 sequence: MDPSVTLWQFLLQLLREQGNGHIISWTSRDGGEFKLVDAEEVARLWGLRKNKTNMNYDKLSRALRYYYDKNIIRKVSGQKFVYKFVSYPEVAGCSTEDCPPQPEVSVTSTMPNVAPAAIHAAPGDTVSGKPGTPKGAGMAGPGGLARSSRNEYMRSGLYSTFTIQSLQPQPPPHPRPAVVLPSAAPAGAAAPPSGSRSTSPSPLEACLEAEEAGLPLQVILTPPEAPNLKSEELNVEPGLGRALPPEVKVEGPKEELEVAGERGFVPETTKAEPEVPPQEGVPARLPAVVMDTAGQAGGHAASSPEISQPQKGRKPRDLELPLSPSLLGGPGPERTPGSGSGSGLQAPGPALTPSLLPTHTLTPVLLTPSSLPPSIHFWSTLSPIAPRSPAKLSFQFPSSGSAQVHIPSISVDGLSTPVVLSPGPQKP
In short: as §1

GABPA = target: T3, GABPA (Homo sapiens, UniProt Q06546 1-454); details: protein: recombinant; tags: N-terminal GST; dsDNA, one strand shown
T3 sequence: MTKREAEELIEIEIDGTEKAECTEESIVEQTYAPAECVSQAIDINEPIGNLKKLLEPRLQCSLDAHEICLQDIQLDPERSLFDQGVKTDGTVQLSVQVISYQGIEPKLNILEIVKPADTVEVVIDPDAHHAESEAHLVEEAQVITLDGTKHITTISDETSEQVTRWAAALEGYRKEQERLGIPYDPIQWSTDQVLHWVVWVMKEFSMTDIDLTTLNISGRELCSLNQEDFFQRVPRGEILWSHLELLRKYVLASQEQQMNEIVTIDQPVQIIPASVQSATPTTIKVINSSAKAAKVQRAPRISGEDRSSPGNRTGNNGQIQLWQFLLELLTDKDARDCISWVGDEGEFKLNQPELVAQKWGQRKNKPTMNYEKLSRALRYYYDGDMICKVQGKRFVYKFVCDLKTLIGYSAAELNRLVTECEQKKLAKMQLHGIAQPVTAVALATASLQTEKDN
In short: as §1

ERG = target: T4, ERG (Homo sapiens, UniProt P11308 1-479); details: protein: recombinant; tags: N-terminal GST; dsDNA, one strand shown
T4 sequence: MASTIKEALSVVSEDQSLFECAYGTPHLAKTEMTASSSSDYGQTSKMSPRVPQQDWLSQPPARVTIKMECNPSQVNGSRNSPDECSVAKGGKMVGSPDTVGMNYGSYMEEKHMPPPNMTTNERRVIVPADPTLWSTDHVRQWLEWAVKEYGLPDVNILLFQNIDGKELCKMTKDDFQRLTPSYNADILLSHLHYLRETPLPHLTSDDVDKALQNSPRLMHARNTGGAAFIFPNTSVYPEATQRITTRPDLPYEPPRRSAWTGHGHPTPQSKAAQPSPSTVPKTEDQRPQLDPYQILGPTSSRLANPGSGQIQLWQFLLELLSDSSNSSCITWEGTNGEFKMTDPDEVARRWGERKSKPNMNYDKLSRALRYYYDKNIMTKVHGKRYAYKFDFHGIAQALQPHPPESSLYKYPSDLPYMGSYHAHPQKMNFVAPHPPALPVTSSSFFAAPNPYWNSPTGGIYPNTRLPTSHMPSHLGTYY
In short: as §1

ELF1 = ELF1 (Homo sapiens, UniProt P32519 1-619); details: protein: recombinant; tags: N-terminal GST; dsDNA, one strand shown
In short: as §1

EHF = target: T5, EHF (Homo sapiens, UniProt Q9NZC4 1-300); details: protein: recombinant; tags: N-terminal GST; dsDNA, one strand shown
T5 sequence: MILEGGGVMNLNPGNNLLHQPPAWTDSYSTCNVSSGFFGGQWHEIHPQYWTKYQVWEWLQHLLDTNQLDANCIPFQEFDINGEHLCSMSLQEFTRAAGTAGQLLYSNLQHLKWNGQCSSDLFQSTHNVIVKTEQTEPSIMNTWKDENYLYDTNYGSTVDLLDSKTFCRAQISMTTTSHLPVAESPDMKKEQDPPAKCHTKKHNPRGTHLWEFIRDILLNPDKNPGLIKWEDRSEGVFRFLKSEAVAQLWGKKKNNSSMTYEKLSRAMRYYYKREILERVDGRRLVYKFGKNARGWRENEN
In short: as §1

SPI1 = SPI1 (Homo sapiens, UniProt P17947 1-270); details: protein: recombinant; tags: N-terminal GST; dsDNA, one strand shown
In short: as §1

SPIB = SPIB (Homo sapiens, UniProt Q01892 1-262); details: protein: recombinant; tags: N-terminal GST; dsDNA, one strand shown
In short: as §1

ELK3 = target: T6, ELK3 (Homo sapiens, UniProt P41970 1-407); details: protein: recombinant; tags: N-terminal GST; dsDNA, one strand shown
T6 sequence: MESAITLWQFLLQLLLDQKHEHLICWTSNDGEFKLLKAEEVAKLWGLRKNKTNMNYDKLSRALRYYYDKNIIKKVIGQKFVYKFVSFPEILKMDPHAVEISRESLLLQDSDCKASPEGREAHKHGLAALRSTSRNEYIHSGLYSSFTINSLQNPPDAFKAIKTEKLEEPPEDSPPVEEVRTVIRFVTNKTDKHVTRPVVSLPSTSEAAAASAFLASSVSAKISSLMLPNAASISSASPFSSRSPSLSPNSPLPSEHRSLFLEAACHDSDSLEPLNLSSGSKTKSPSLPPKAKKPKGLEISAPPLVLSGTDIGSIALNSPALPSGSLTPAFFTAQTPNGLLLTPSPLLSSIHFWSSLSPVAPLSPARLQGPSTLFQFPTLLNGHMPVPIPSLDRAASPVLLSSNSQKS
In short: as §1

FEV = target: T7, FEV (Homo sapiens, UniProt Q99581 1-238); details: protein: recombinant; tags: N-terminal GST; dsDNA, one strand shown
T7 sequence: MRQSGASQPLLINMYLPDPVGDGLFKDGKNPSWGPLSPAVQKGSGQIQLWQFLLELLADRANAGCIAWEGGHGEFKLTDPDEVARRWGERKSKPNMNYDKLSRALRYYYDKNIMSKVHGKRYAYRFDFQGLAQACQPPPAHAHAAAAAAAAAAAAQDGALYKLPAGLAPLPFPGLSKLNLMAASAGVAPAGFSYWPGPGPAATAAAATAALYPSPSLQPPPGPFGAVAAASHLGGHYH
In short: as §1

ETV5 = ETV5 (Homo sapiens, UniProt P41161 1-510); details: protein: recombinant; tags: N-terminal GST; dsDNA, one strand shown
In short: as §1

HSF1 = HSF1 (Homo sapiens, UniProt Q00613 1-529); details: protein: recombinant; tags: N-terminal GST; chain copies: 3; dsDNA, one strand shown
In short: as §1

SPIC = target: T8, SPIC (Homo sapiens, UniProt Q8N5J4 1-248); details: protein: recombinant; tags: N-terminal GST; dsDNA, one strand shown
T8 sequence: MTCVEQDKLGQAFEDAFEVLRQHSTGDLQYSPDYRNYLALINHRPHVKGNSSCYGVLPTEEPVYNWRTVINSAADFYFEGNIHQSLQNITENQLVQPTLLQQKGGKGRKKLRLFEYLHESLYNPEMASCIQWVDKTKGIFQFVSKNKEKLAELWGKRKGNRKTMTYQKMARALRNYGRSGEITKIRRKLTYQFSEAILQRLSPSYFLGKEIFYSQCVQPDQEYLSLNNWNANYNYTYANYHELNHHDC
In short: as §1

ELF4 = ELF4 (Homo sapiens, UniProt Q99607 1-663); details: protein: recombinant; tags: N-terminal GST; dsDNA, one strand shown
In short: as §1

ELK4 = target: T9, ELK4 (Homo sapiens, UniProt P28324-2 1-405); details: protein: recombinant; tags: N-terminal GST; dsDNA, one strand shown
T9 sequence: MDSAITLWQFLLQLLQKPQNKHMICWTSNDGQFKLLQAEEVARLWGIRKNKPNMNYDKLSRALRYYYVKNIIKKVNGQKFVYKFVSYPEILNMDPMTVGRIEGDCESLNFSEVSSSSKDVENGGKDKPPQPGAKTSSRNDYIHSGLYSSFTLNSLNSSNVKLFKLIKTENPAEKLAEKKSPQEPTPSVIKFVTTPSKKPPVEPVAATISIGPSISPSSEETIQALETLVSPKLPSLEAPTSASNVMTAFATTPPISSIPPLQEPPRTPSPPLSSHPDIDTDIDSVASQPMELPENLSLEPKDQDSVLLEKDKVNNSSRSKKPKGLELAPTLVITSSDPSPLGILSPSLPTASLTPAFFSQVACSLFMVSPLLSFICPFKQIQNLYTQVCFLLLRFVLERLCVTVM
In short: as §1

ETV2 = target: T10, ETV2 (Homo sapiens, UniProt O00321 1-342); details: protein: recombinant; tags: N-terminal GST; dsDNA, one strand shown
T10 sequence: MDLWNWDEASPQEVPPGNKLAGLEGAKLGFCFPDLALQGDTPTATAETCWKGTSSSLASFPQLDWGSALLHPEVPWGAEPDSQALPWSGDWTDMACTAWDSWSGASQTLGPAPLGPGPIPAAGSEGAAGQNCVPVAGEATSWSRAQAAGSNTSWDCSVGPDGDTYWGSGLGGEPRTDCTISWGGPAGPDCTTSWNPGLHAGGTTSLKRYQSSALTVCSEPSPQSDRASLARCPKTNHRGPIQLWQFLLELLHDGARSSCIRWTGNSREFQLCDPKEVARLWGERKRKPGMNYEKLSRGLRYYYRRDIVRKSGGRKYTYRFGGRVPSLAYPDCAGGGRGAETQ
In short: as §1

ELF3 = target: T11, ELF3 (Homo sapiens, UniProt P78545 1-371); details: protein: recombinant; tags: N-terminal GST; dsDNA, one strand shown
T11 sequence: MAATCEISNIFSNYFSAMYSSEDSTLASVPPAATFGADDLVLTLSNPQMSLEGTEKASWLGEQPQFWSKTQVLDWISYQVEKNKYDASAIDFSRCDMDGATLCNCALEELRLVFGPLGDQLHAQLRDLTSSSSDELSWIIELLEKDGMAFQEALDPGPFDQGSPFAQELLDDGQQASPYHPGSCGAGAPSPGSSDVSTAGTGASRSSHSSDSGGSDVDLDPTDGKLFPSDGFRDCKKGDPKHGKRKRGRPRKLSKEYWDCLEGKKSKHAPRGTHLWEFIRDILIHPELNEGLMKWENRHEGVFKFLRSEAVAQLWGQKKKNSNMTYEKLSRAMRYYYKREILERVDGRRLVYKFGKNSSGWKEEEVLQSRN
In short: as §1

CRX = CRX (Homo sapiens, UniProt O43186 1-299); details: protein: recombinant; tags: N-terminal GST; dsDNA, one strand shown
In short: as §1

ETV1 = ETV1 (Homo sapiens, UniProt P50549 1-477); details: protein: recombinant; tags: N-terminal GST; dsDNA, one strand shown
In short: as §1

ELF1, sequence (P32519 whole entry): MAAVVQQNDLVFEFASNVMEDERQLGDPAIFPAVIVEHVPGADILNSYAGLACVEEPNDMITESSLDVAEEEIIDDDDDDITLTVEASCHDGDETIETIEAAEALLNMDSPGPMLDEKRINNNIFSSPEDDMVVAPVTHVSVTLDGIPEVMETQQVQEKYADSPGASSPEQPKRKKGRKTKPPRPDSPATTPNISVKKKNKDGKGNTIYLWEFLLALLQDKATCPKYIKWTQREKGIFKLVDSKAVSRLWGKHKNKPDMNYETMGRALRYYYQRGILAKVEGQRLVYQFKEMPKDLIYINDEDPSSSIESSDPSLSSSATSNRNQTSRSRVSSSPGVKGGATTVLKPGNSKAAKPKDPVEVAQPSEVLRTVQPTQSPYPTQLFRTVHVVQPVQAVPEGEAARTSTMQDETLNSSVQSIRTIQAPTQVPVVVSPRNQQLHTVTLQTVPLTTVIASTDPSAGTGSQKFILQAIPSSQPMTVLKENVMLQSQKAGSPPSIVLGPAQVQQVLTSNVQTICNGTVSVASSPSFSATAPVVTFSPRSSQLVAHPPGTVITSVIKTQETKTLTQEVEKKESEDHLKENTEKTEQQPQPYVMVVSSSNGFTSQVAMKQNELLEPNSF
ETV1, sequence (P50549 whole entry): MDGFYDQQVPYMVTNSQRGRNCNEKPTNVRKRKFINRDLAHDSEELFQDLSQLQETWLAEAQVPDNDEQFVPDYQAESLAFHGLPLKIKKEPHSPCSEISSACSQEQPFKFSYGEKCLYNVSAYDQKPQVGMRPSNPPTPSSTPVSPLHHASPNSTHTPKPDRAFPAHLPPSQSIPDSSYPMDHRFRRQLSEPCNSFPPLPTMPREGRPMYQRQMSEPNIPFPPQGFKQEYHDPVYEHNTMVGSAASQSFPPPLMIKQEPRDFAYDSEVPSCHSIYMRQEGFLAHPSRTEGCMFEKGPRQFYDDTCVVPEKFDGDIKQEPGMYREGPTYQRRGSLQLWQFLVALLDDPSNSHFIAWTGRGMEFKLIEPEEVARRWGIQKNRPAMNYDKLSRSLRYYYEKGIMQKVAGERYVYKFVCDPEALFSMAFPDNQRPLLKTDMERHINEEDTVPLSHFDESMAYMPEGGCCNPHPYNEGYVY
ETV5, sequence (P41161 whole entry): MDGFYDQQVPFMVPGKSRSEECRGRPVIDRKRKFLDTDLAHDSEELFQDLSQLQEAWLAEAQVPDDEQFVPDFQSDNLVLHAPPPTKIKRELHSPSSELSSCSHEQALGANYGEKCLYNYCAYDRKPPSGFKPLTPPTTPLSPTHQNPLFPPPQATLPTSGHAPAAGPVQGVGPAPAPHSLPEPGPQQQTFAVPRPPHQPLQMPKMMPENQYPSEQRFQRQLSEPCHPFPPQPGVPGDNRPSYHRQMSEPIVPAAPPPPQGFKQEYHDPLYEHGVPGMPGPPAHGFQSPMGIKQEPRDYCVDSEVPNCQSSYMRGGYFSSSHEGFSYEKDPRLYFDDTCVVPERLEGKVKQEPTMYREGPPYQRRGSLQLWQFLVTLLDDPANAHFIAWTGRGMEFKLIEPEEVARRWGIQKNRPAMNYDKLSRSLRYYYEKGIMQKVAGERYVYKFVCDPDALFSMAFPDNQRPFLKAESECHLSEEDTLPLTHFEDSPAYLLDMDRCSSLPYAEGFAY
SPIB, sequence (Q01892 whole entry): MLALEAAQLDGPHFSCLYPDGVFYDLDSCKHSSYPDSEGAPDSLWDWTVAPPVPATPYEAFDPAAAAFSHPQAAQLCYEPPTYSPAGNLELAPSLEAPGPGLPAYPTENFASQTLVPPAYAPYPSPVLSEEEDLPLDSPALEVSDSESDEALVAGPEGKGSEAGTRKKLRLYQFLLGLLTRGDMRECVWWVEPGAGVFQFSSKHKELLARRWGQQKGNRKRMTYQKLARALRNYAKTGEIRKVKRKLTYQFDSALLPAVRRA
CRX, sequence (O43186 whole entry): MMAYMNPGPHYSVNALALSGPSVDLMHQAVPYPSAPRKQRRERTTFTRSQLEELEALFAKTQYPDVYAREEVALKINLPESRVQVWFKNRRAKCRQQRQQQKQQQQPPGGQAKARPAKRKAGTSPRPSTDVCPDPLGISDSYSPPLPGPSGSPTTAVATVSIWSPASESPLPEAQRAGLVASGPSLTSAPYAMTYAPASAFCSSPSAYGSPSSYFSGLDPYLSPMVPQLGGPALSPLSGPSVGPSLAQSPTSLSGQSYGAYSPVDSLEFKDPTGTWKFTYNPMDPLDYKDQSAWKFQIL
ELF4, sequence (Q99607 whole entry): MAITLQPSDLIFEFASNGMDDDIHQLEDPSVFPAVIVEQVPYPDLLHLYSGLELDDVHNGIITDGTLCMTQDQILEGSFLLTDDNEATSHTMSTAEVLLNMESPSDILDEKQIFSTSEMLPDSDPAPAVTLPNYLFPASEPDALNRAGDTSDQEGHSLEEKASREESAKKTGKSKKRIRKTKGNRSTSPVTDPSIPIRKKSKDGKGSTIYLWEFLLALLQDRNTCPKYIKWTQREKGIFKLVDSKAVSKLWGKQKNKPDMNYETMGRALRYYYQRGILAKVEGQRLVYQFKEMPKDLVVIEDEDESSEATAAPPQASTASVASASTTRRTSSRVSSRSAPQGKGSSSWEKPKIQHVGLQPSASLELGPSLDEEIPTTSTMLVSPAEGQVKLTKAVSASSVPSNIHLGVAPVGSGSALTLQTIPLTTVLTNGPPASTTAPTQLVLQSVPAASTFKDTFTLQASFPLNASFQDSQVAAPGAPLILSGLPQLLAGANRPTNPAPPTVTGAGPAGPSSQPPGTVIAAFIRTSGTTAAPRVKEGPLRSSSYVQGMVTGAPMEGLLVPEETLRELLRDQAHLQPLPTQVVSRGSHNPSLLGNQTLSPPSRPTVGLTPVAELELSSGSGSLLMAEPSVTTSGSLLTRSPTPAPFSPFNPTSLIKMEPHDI
HSF1, sequence (Q00613 whole entry): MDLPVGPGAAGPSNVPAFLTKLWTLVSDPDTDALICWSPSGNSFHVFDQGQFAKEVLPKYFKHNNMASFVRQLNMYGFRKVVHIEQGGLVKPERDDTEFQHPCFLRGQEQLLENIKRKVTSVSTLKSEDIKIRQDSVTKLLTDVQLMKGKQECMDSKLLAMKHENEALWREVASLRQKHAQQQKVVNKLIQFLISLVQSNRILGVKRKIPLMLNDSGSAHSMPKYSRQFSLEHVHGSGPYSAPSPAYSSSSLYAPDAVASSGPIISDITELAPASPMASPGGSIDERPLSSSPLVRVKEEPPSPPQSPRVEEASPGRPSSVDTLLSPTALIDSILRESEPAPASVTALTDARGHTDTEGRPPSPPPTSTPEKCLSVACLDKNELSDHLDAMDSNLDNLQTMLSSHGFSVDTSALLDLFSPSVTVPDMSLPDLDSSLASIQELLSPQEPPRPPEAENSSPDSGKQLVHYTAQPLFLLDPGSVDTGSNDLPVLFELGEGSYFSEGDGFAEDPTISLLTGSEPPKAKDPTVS

## CCTTAG
FLI1
  binding signal: 1.3 fold enrichment (6-mer frequency, TF over GST control)
ELK1
  binding signal: 1.3 fold enrichment (6-mer frequency, TF over GST control)
GABPA
  binding signal: 1.18 fold enrichment (6-mer frequency, TF over GST control)
ERG
  binding signal: 1.24 fold enrichment (6-mer frequency, TF over GST control)
ELF1
  binding signal: 1.27 fold enrichment (6-mer frequency, TF over GST control)
EHF
  binding signal: 1.3 fold enrichment (6-mer frequency, TF over GST control)
SPI1
  binding signal: 1.21 fold enrichment (6-mer frequency, TF over GST control)
SPIB
  binding signal: 1.34 fold enrichment (6-mer frequency, TF over GST control)
ELK3
  binding signal: 1.23 fold enrichment (6-mer frequency, TF over GST control)
FEV
  binding signal: 1.28 fold enrichment (6-mer frequency, TF over GST control)
ETV5
  binding signal: 1.18 fold enrichment (6-mer frequency, TF over GST control)
HSF1
  binding signal: 1.2 fold enrichment (6-mer frequency, TF over GST control)
SPIC
  binding signal: 1.36 fold enrichment (6-mer frequency, TF over GST control)
ELF4
  binding signal: 1.34 fold enrichment (6-mer frequency, TF over GST control)
ELK4
  binding signal: 1.34 fold enrichment (6-mer frequency, TF over GST control)
ETV2
  binding signal: 1.32 fold enrichment (6-mer frequency, TF over GST control)
ELF3
  binding signal: 1.05 fold enrichment (6-mer frequency, TF over GST control)
CRX
  binding signal: 1.28 fold enrichment (6-mer frequency, TF over GST control)
ETV1
  binding signal: 1.22 fold enrichment (6-mer frequency, TF over GST control)
